# Values without a mark were called inactive. Inconclusive results are not listed. Entries that show only a call come without a potency. Activity calls are given as the source filed them. Unless noted, calls come from the whole dose curve; as a rule, active = well fitted curve in the direction sought with a large enough effect in the repeat runs; inconclusive = weak or mixed curves; inactive = no such curve, though single readings can be large; an effect the other way counts as inactive or inconclusive.
# Key:
# [1] = qHTS assay for identifying genotoxic compounds that show differential cytotoxicity against isogenic chicken DT40 cell lines with known DNA damage response pathways - wild type cell line (AID 743012); note: nearly all actives have a fitted effect of over 60% in size; note: potency is the fitted concentration of half-maximal effect
# How it was run: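 Wild type DT40, 300 cells/well, ~0.5 h settle at 37 C/5% CO2; compounds in DMSO added by pintool; 40 h at 37 C/5% CO2; CellTiter-Glo, 30 min RT; luminescence.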
# [2] = qHTS assay for identifying genotoxic compounds that show differential cytotoxicity against isogenic chicken DT40 cell lines with known DNA damage response pathways - Rev3 mutant cell line (AID 743014); note: nearly all actives have a fitted effect of over 55% in size; note: potency is the fitted concentration of half-maximal effect
# [3] = qHTS assay for identifying genotoxic compounds that show differential cytotoxicity against isogenic chicken DT40 cell lines with known DNA damage response pathways - Rad54/Ku70 mutant cell line (AID 743015); note: nearly all actives have a fitted effect of over 60% in size; note: potency is the fitted concentration of half-maximal effect
# [4] = qHTS assay to identify small molecule antagonists of the androgen receptor (AR) signaling pathway - cell viability counter screen (AID 743033; note: nearly all actives have a fitted effect of over 45% in size)
# [5] = qHTS assay to identify small molecule antagonists of the androgen receptor (AR) signaling pathway using the MDA cell line - cell viability counter screen (AID 743041; note: nearly all actives have a fitted effect of over 45% in size)
# How it was run: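 R1881-driven MDA-kb2 AR-luc cells, 3,000/well, were dosed with library compounds for 16 h; cell health came from CellTiter-Fluor fluorescence in the reporter wells.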
# [6] = qHTS assay to identify small molecule antagonists of the thyroid receptor (TR) signaling pathway - cell viability counter screen (AID 743064); note: nearly all actives have a fitted effect of over 50% in size
# How it was run: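 Compounds were tested on GH3.TRE-Luc cells in the presence of T3 at 1 nM final. Following 23.5 h at 37 °C, cell viability was quantified by CellTiter-Fluor.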
# [7] = tested on: thyroid hormone receptor (rat, GH3 cells); assay: qHTS assay to identify small molecule agonists of the thyroid receptor (TR) signaling pathway (AID 743066; calls by dose curve)
# [8] = qHTS assay to identify small molecule antagonists of the estrogen receptor alpha (ER-alpha) signaling pathway - cell viability counter screen (AID 743074; calls by dose curve;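 note: HEK293 cells carrying ER-alpha-UAS-bla reporter stimulated with 17beta-estradiol; nearly all actives have a fitted effect of over 45% in size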)
# Aromatase (Homo sapiens) = Aromatase (Homo sapiens) (UniProt P11511); assay: qHTS assay to identify aromatase inhibitors (AID 743083); note: series mostly up to about 70 µM; nearly all actives have a fitted effect of over 55% in size
# [9] = qHTS assay to identify small molecule antagonists of the estrogen receptor alpha (ER-alpha) signaling pathway using the BG1 cell line - cell viability counter screen (AID 743081);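 note: compound given together with 17beta-estradiol as the ER stimulus; series mostly up to about 70 µM; nearly all actives have a fitted effect of over 45% in size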
# [10] = qHTS assay to identify small molecule antagonists of the thyroid receptor (TR) signaling pathway (AID 743065); note: series mostly up to about 70 µM; nearly all actives have a fitted effect of over 55% in size
# How it was run: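 Antagonism measured as loss of luciferase signal in GH3 cells stably carrying a TRE-luciferase reporter, co-treated with compound and T3 (1 nM final) for 23.5 h at 37 C. Viability was read in the same well by CellTiter-Fluor.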
# [11] = molecular target: Estrogen receptor (Homo sapiens) (UniProt P03372); assay: qHTS assay to identify small molecule antagonists of the estrogen receptor alpha (ER-alpha) signaling pathway (AID 743069; active = well fitted curve in the direction sought with a large enough effect in the signal ratio in the repeat runs, not every such curve was filed as active; the % refers to the signal ratio)
# How it was run: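 Compound effects are measured against 17beta-estradiol stimulation in HEK293 cells with a UAS-controlled beta-lactamase reporter for ER-alpha. Exposure lasts 18 hr at 37C; LiveBLAzer B/G FRET substrate follows for 2 hr at room temperature.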
# [12] = molecular target: Estrogen receptor (Homo sapiens) (UniProt P03372); assay: qHTS assay to identify small molecule agonists of the estrogen receptor alpha (ER-alpha) signaling pathway (AID 743075; calls by dose curve)
# [13] = molecular target: Estrogen receptor (Homo sapiens) (UniProt P03372); assay: qHTS assay to identify small molecule agonists of the estrogen receptor alpha (ER-alpha) signaling pathway using the BG1 cell line (AID 743079); note: nearly all actives have a fitted effect of over 20% in size; note: potency is the fitted concentration of half-maximal effect
# [14] = qHTS assay to identify small molecule antagonists of the estrogen receptor alpha (ER-alpha) signaling pathway using the BG1 cell line (AID 743080; calls by dose curve;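 note: BG1 cells stimulated with 17beta-estradiol alongside compound; series mostly up to about 70 µM; nearly all actives have a fitted effect of over 25% in size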)
# How it was run: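 Luciferase inhibition measured with ONE-Glo after 30 min at RT in BG1Luc4E2 cells given test compounds and 17beta-estradiol for 21.5 h at 37 C; CellTiter-Fluor viability read in the same wells beforehand.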
# [15] = molecular target: Androgen receptor (Homo sapiens) (UniProt P10275); assay: qHTS assay to identify small molecule antagonists of the androgen receptor (AR) signaling pathway (AID 743035; active = well fitted inhibition curve with a large enough effect in the signal ratio in the repeat runs, not every such curve was filed as active; the % refers to the signal ratio)
# How it was run: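 Fluorescence from a beta-lactamase FRET substrate (LiveBLAzer B/G, 2 h, room temperature) measured inhibition of R1881-stimulated signaling in GeneBLAzer AR-UAS-bla HEK293 cells exposed to compound for 16 h at 37C.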
# [16] = molecular target: Androgen receptor (Homo sapiens) (UniProt P10275); assay: qHTS assay to identify small molecule agonists of the androgen receptor (AR) signaling pathway (AID 743036; active = well fitted activation curve with a large enough effect in the signal ratio in the repeat runs, with a control signal flat, not every such curve was filed as active; the % refers to the signal ratio)
# How it was run: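 Beta-lactamase under UAS control, stably integrated in HEK293 GripTite cells, reports receptor activation. After 16 h compound treatment, cells received FRET substrate for 2 h at room temperature before fluorescence reading.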
# [17] = molecular target: Androgen receptor (Homo sapiens) (UniProt P10275); assay: qHTS assay to identify small molecule agonists of the androgen receptor (AR) signaling pathway using the MDA cell line (AID 743040; note: nearly all actives have a fitted effect of over 20% in size)
# How it was run: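 After a 5 h incubation at 37C and 0% CO2, MDA-kb2 reporter cells were dosed with compounds in DMSO and kept 16 h under the same conditions. Luciferase activity was then read as luminescence with ONE-Glo.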
# [18] = molecular target: Androgen receptor (Homo sapiens) (UniProt P10275); assay: qHTS assay to identify small molecule antagonists of the androgen receptor (AR) signaling pathway using the MDA cell line (AID 743042; note: nearly all actives have a fitted effect of over 55% in size)
# How it was run: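 Antagonist mode: compounds plus R1881 agonist added to MDA-kb2 AR-luc cells, incubated 16 h at 37C. Luciferase reporter luminescence quantified, with multiplexed CellTiter-Fluor readout for cell viability.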
# Estrogen receptor (Homo sapiens), sequence (P03372 whole entry, looked up): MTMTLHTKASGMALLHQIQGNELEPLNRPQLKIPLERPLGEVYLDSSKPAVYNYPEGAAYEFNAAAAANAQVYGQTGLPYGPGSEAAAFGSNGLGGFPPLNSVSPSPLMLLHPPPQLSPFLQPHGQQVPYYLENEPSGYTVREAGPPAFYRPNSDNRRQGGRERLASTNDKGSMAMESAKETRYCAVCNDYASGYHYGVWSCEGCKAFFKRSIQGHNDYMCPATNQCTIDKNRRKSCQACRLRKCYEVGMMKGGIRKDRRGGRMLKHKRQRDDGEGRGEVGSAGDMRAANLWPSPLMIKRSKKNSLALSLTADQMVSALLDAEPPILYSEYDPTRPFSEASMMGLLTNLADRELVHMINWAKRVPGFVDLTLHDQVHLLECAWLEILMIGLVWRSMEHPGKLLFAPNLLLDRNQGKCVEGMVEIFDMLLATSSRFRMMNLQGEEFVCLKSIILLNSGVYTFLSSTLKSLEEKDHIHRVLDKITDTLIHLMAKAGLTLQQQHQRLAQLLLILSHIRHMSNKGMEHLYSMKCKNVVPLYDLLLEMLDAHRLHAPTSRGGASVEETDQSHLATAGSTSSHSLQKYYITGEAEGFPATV
# Androgen receptor (Homo sapiens), sequence (P10275 whole entry, looked up): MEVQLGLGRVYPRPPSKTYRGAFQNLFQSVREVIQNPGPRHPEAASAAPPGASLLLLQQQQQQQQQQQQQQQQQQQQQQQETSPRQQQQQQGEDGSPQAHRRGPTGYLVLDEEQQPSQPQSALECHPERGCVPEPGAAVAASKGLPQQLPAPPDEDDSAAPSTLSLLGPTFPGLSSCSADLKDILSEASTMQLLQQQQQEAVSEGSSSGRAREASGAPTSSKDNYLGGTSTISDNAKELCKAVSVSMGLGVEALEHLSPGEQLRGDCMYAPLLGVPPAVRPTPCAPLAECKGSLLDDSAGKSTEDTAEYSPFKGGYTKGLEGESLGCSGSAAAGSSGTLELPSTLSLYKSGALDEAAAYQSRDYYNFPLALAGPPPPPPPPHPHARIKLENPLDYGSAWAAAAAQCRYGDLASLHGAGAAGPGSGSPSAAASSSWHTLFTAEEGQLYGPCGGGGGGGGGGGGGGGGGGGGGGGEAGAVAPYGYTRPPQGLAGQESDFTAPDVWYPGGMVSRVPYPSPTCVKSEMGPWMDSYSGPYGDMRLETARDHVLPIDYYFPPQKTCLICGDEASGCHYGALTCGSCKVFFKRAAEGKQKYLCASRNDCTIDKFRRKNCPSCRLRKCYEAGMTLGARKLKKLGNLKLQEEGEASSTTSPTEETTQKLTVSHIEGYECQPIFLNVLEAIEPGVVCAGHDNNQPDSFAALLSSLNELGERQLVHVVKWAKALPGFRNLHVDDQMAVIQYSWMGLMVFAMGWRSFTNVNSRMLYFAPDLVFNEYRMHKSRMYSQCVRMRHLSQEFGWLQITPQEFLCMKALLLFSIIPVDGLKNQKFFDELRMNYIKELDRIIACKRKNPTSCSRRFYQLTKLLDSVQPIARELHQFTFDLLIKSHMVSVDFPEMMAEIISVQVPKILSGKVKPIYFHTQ
# Aromatase (Homo sapiens), sequence (P11511 whole entry, looked up): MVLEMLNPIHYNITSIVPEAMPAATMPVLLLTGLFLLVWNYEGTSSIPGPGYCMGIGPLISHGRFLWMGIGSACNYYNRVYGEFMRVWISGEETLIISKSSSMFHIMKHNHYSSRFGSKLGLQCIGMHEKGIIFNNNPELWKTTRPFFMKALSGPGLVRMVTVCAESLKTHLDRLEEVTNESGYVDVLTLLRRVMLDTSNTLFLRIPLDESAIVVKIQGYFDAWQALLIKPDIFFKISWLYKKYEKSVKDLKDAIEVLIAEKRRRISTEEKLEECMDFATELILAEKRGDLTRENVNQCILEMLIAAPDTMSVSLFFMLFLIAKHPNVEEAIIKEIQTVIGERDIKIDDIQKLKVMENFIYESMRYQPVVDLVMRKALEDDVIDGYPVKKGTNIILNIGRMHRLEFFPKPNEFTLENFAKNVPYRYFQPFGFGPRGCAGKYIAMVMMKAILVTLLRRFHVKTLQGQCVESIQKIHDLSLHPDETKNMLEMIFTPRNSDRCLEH
smiles,measurement,setting,value
C1CCN2C[C@@H]3C[C@@H](CN4CCCC[C@@H]34)[C@H]2C1,Potency,[1],inactive
same,Potency,[2],inactive
same,Potency,[3],inactive
same,outcome,[4],inactive
same,outcome,[5],inactive
same,Potency,[6],inactive
same,Potency,[7],inactive
same,Potency,[8],inactive
same,outcome,Aromatase (Homo sapiens),inactive
C[C@H]1O[C@H](O[C@H]2[C@H](O)[C@@H](O)[C@@H](O[C@H]3[C@H](O)[C@@H](O)[C@H](O)O[C@@H]3CO)O[C@@H]2CO)[C@H](O)[C@@H](O)[C@@H]1N[C@H]1C=C(CO)[C@@H](O)[C@H](O)[C@H]1O,Potency,[1],inactive
same,Potency,[2],inactive
same,outcome,[4],inactive
same,outcome,[5],inactive
same,Potency,[6],inactive
same,Potency,[7],inactive
same,Potency,[8],inactive
same,outcome,[9],inactive
same,outcome,Aromatase (Homo sapiens),inactive
OC[C@@H](O)[C@H](O)[C@@H](O)[C@@H](O)CO,Potency,[2],inactive
same,Potency,[3],inactive
same,outcome,[4],inactive
same,outcome,[5],inactive
same,Potency,[6],inactive
same,Potency,[10],inactive
same,Potency,[7],inactive
same,Potency,[11],inactive
same,Potency,[8],inactive
same,Potency,[12],inactive
same,Potency,[13],inactive
same,outcome,[14],inactive
same,outcome,[9],inactive
same,outcome,Aromatase (Homo sapiens),inactive
CC(=O)OC(C)c1ccccc1 (stereo unspecified),Potency,[2],inactive
same,Potency,[3],inactive
same,outcome,[4],inactive
same,Potency,[6],inactive
same,Potency,[10],inactive
same,Potency,[7],inactive
same,Potency,[11],inactive
same,Potency,[8],inactive
same,Potency,[12],inactive
same,Potency,[13],inactive
same,outcome,[14],inactive
same,outcome,[9],inactive
same,outcome,Aromatase (Homo sapiens),inactive
O=C(Oc1ccccc1C(=O)O)c1ccccc1O,Potency,[3],inactive
same,outcome,[4],inactive
same,outcome,[5],inactive
same,Potency,[6],inactive
same,Potency,[10],inactive
same,Potency,[7],inactive
same,Potency,[11],inactive
same,Potency,[8],inactive
same,Potency,[12],inactive
same,Potency,[13],26.6 µM (active)
same,outcome,[14],inactive
same,outcome,[9],inactive
same,outcome,Aromatase (Homo sapiens),inactive
CCCCC(CC)COC(=O)c1ccccc1 (stereo unspecified),Potency,[1],inactive
same,Potency,[2],inactive
same,Potency,[3],inactive
same,outcome,[4],inactive
same,Potency,[6],inactive
same,Potency,[10],inactive
same,Potency,[7],inactive
same,Potency,[11],inactive
same,Potency,[8],inactive
same,Potency,[12],inactive
same,Potency,[13],inactive
same,outcome,[14],inactive
same,outcome,[9],inactive
same,outcome,Aromatase (Homo sapiens),inactive
CO/N=C(/C(=O)N[C@@H]1C(=O)N2C(C(=O)O)=C(Cn3nnc(C)n3)CS[C@H]12)c1csc(N)n1,Potency,[2],inactive
same,Potency,[3],inactive
same,outcome,[4],inactive
same,outcome,[5],inactive
same,Potency,[6],inactive
same,Potency,[10],inactive
same,Potency,[7],inactive
same,outcome,[9],inactive
CN(C1CCCCC1)S(=O)(=O)c1ccccc1N,Potency,[1],30.6 µM (active)
same,Potency,[3],54.5 µM (active)
same,outcome,[5],inactive
same,Potency,[6],inactive
same,Potency,[7],inactive
same,Potency,[8],inactive
same,outcome,[9],inactive
same,outcome,Aromatase (Homo sapiens),inactive
CN[C@@H]1[C@@H](O)[C@@H](O[C@@H]2[C@H](O)[C@H](O[C@H]3OC(CN)=CC[C@H]3N)[C@@H](N)C[C@H]2N)OCC1(C)O (stereo partly specified),Potency,[1],inactive
same,Potency,[2],inactive
same,Potency,[3],inactive
same,outcome,[4],inactive
same,outcome,[5],inactive
same,Potency,[6],inactive
same,Potency,[7],inactive
same,Potency,[8],inactive
same,outcome,[9],inactive
same,outcome,Aromatase (Homo sapiens),inactive
Cc1ccccc1C,Potency,[1],inactive
same,Potency,[2],inactive
same,Potency,[3],inactive
same,outcome,[4],inactive
same,outcome,[5],inactive
same,Potency,[11],inactive
same,Potency,[8],inactive
same,Potency,[12],inactive
same,Potency,[13],inactive
same,outcome,[14],inactive
same,outcome,[9],inactive
same,outcome,Aromatase (Homo sapiens),inactive
Cc1cc(O)c2c(c1)C(=O)c1cccc(O)c1C2=O,Potency,[1],inactive
same,Potency,[3],26.7 µM (active)
same,outcome,[4],inactive
same,outcome,[5],inactive
same,Potency,[6],inactive
same,Potency,[10],inactive
same,Potency,[7],inactive
same,Potency,[11],inactive
same,Potency,[8],inactive
same,Potency,[12],inactive
same,Potency,[13],inactive
same,outcome,[14],inactive
same,outcome,Aromatase (Homo sapiens),inactive
C=C(C)C(=O)OC,Potency,[1],inactive
same,Potency,[2],inactive
same,Potency,[3],inactive
same,outcome,[4],inactive
same,outcome,[5],inactive
same,Potency,[6],inactive
same,Potency,[10],inactive
same,Potency,[7],inactive
same,outcome,[9],inactive
same,outcome,Aromatase (Homo sapiens),inactive
CCCCCCCCCCCCCC(=O)OC,Potency,[1],inactive
same,outcome,[4],inactive
same,Potency,[15],inactive
same,outcome,[16],inactive
same,outcome,[17],inactive
same,outcome,[5],inactive
same,outcome,[18],inactive
same,Potency,[6],inactive
same,Potency,[10],inactive
same,Potency,[7],inactive
same,Potency,[11],inactive
same,Potency,[8],inactive
same,Potency,[12],inactive
same,Potency,[13],inactive
same,outcome,[14],inactive
same,outcome,[9],inactive
same,outcome,Aromatase (Homo sapiens),inactive
COCCOCCOCCOC,Potency,[1],inactive
same,Potency,[2],inactive
same,outcome,[4],inactive
same,outcome,[5],inactive
same,Potency,[6],inactive
same,Potency,[10],inactive
same,Potency,[7],inactive
same,Potency,[8],inactive
same,outcome,[9],inactive
same,outcome,Aromatase (Homo sapiens),inactive
CCOC(=O)OCC/C(SC(=O)OCC)=C(\C)N(C=O)Cc1cnc(C)nc1N,Potency,[1],inactive
same,Potency,[2],inactive
same,Potency,[3],inactive
same,outcome,[4],inactive
same,outcome,[5],inactive
same,Potency,[6],inactive
same,Potency,[10],inactive
same,Potency,[7],inactive
same,outcome,Aromatase (Homo sapiens),inactive
CC(=O)OCCCc1ccccc1,Potency,[1],inactive
same,Potency,[2],inactive
same,Potency,[3],inactive
same,outcome,[4],inactive
same,Potency,[6],inactive
same,Potency,[10],inactive
same,Potency,[7],inactive
same,Potency,[8],inactive
same,outcome,[9],inactive
same,outcome,Aromatase (Homo sapiens),inactive
CCOc1ccc(NC(=O)OC(C)C)cc1OCC,Potency,[2],61.1 µM (active)
same,outcome,[4],inactive
same,outcome,[5],inactive
same,Potency,[6],inactive
same,Potency,[10],inactive
same,Potency,[7],inactive
same,Potency,[8],inactive
same,outcome,[9],inactive
same,outcome,Aromatase (Homo sapiens),inactive
Nc1cc(C(=O)O)ccc1Cl,Potency,[2],inactive
same,Potency,[3],inactive
same,outcome,[4],inactive
same,Potency,[15],inactive
same,outcome,[16],inactive
same,outcome,[17],inactive
same,outcome,[5],inactive
same,outcome,[18],inactive
same,Potency,[6],inactive
same,Potency,[10],inactive
same,Potency,[7],inactive
same,Potency,[11],inactive
same,Potency,[8],inactive
same,Potency,[12],inactive
same,Potency,[13],inactive
same,outcome,[14],inactive
same,outcome,[9],inactive
same,outcome,Aromatase (Homo sapiens),inactive
C=CCOCC(CO)(COCC=C)COCC=C,Potency,[2],inactive
same,Potency,[3],inactive
same,outcome,[4],inactive
same,Potency,[6],inactive
same,Potency,[10],inactive
same,Potency,[7],inactive
same,Potency,[11],inactive
same,Potency,[12],inactive
same,Potency,[13],inactive
same,outcome,[14],inactive
same,outcome,[9],inactive
same,outcome,Aromatase (Homo sapiens),inactive
Cc1nc(C)nc(N2C[C@@H](C)N(c3ccnc([C@@H](C)O)n3)[C@@H](C)C2)n1,Potency,[1],inactive
same,outcome,[4],inactive
same,outcome,[5],inactive
same,Potency,[6],inactive
same,Potency,[7],inactive
same,Potency,[11],inactive
same,Potency,[8],inactive
same,Potency,[12],inactive
same,Potency,[13],inactive
same,outcome,[14],inactive
same,outcome,[9],inactive
same,outcome,Aromatase (Homo sapiens),inactive
O=C(/C=C/c1ccccc1)NCCO,Potency,[1],inactive
same,Potency,[2],inactive
same,outcome,[4],inactive
same,outcome,[5],inactive
same,Potency,[6],inactive
same,Potency,[10],inactive
same,Potency,[7],inactive
same,Potency,[11],inactive
same,Potency,[8],inactive
same,Potency,[12],inactive
same,Potency,[13],inactive
same,outcome,[14],inactive
same,outcome,[9],inactive
same,outcome,Aromatase (Homo sapiens),inactive
O=CO,"activity change, negative = cytotoxicity",[4],-5.92% [at 7.04 µM]
same,"activity change, negative = cytotoxic",[6],-0.961% [at 8.44 µM]
same,"activity, negative = inhibition",[10],-3.91% [at 8.44 µM]
same,activation,[7],0.246% [at 8.08 µM]
same,"activity, negative = cytotoxicity",[8],6.52% [at 6.72 µM]
same,"activity change, negative = cytotoxicity",[9],0.807% [at 8.47 µM]
same,"activity, negative = inhibition",Aromatase (Homo sapiens),10.9% [at 8.47 µM]

# Source: PubChem BioAssay (Tox21)
